aSyn rescue = qHTS of alpha-syn Inhibitors; Yeast expressing alpha-synuclein, growth rescue, BacTiter-Glo, 24 h; Potency, µM (highest dose often 46.1 µM), usual class: activators; actives 0.14% (n = 370,000); further: nearly all actives have a fitted effect of over 65% in size
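Screening used galactose-induced yeast with toxic alpha-synuclein levels, exposed to compound for 24 hr at 30 deg C. Cell growth, read with BacTiter-Glo luminescence, gave the measured signal.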
TDP-43 yeast inh = qHTS of TDP-43 Inhibitors; TDP-43 expressing yeast growth rescue, BacTiter-Glo, 24 h; Potency, µM (highest dose often 46.1 µM), most hits filed as activators; actives 1.8% (n = 410,000); further: nearly all actives have a fitted effect of over 50% in size
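Growth rescue of TDP-43-toxic yeast measured as ATP luminescence (BacTiter-Glo). Cells grown to mid-log in raffinose, induced in galactose at OD600=0.02, exposed to compound 24 hr at 30 deg C.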
Abeta rescue = qHTS for compounds that reverse cellular toxicity of Amyloid beta (A-beta) peptide in yeast: Primary Screen. actives 0.063% (n = 410,000). Potency, µM (top dose mostly 46.1 µM), hits mostly activators. yeast expressing A-beta42, growth rescue, OD600, 48 h; response scale: 0% DMSO, 100% iron-clioquinol control; further: nearly all actives have a fitted effect of over 55% in size
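Yeast A-beta toxicity model in growth medium with pinned compounds, 48 h at 30 C; growth read as absorbance at 600 nm. Normalized to FeCl3/clioquinol equimolar mix (positive) and DMSO (negative).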
Mito fusion act = qHTS Assay for Small Molecule Inhibitors of Mitochondrial Division or Activators of Mitochondrial Fusion; actives 0.23% (n = 320,000); Potency, µM (doses to about 46.1 µM), hits mostly activators; S. cerevisiae fusion-defective mutant growth rescue, CellTiterGlo 48 h; AID 485298, 2010; further: nearly all actives have a fitted effect of over 45% in size
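S. cerevisiae fusion-defective temperature-sensitive mutants (e.g. fzo1-1, mgm1-5) grown 48 h at 37C in YPEG (ethanol/glycerol non-fermentable) medium with 23 nl compound per well; growth rescue read as CellTiterGlo luminescence.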
FUS suppressor = qHTS for Suppressors of FUS Proteinopathy: Primary screen using FUS-linked yeast assay | actives 0.24% (n = 390,000) | Potency, µM (series often up to 76.6 µM), most hits filed as activators | S. cerevisiae FUS-expressing, growth rescue, OD600, 24 h | AID 1347120, 2019; further: nearly all actives have a fitted effect of over 55% in size
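Quantitative HTS measuring growth restoration of FUS-toxic yeast. Galactose-induced cells (OD 0.005) were exposed 24hr at 30C to compounds at several concentrations, then absorbance at 600 nm was recorded.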
A number is an active result; 0 = inactive; ? = inconclusive; - = not tested or not shown. Most compounds without a hit are left out; they make up all but 2.2% or so of the library. The call rests on the fitted dose curve; in most records, active means well fitted curve in the direction sought with a large enough effect; inconclusive means small, poorly fitted or top-dose-only effect, or another doubt; inactive means no such curve, though single readings can be large; an effect the other way counts as inactive or inconclusive.

SMILES | aSyn rescue | TDP-43 yeast inh | Abeta rescue | Mito fusion act | FUS suppressor
Cc1ccc(S(=O)(=O)NC(=O)c2cc(C)n(-c3ccccc3)c2C)cc1 | 0 | ? | 0 | 0 | 0
CCn1cc(C(=O)NC(=S)Nc2ccccc2Br)cn1 | 0 | 14.1µM | 0 | 0 | 0
CC(=O)Nc1cccc(-c2nc3ccccc3s2)c1 | 0 | 8.9µM | 0 | 0 | 0
COc1ccccc1NC(=O)O[C@@H]1CC[C@@]23CCCN2C(=O)CCC[C@H]3C1 | - | - | - | - | 0
COc1cc2c(c(O)c1OC)-c1c(cc(OC)c(OC)c1OC)C[C@@H](C)[C@@H](C)C2 | 0 | 0 | 0 | ? | 0
COc1ccc(-c2onc(C)c2C)cc1S(=O)(=O)NCC(C)c1ccccc1 (stereo not given) | - | 35µM | 0 | - | ?
CCCCCCOc1ccc(C2C(=O)N(C3CCCCC3)CC(=O)N2CCC)cc1 (stereo not given) | - | 0 | 0 | - | 0
O=C(Nc1ccccn1)c1ccc(COc2ccccc2Cl)o1 | 0 | 22µM | 0 | 0 | 0
O=C(c1cccc2ccccc12)N1CCN(S(=O)(=O)c2ccccc2)CC1 | 0 | - | - | - | -
Cc1cccc(C)c1-n1ncc(C(=O)N2CCN(c3ccccc3)CC2)c1C1CCN(C(=O)OC(C)(C)C)CC1 | - | 0 | 0 | - | 0
C[C@H](O)[C@@H]1CN2CCc3c([nH]c4cccc(-c5ccccc5)c34)[C@@H]2C[C@@H]1N(C)C(=O)Nc1ccccc1 | - | - | - | - | 0
COc1ccc(OC)c(N(CC(=O)N2CCN(c3cc(Cl)ccc3C)CC2)S(C)(=O)=O)c1 | 0 | 0 | 0 | 0 | 28.2µM
COc1ccc(-n2c(SCC(=O)c3ccc4ccccc4c3)nnc2-c2ccccc2)cc1 | - | - | - | - | 0
CCCCc1ccc(NC(=O)c2ccc(=O)n(Cc3cccc(C)c3)c2)cc1 | 0 | 0 | 0 | - | 0
CC(Oc1cccc(Cl)c1)C(=O)Nc1nc(-c2ccccn2)cs1 (stereo not given) | 4.5µM | 0 | ? | ? | 0
O=S(=O)(NCCc1csc2nc(-c3ccccc3)nn12)c1cccs1 | - | ? | 0 | - | 0
Cc1ccc2c(c1)nnn2C1CCN(C(=O)C2CCCCC2)CC1 | 0 | 20µM | 0 | 0 | 0
COc1ccc2sc(-c3ccccc3OC)c(-c3ccc(OCCN4CCOCC4)cc3)c2c1 | 0 | 0 | 0 | - | ?
Cc1cccc(-c2cc(C(=O)NCc3ccccn3)c3ccccc3n2)c1 | 0 | 35µM | 0 | 0 | -
O=C(NCCc1csc(-c2ccc(F)cc2)n1)c1cccs1 | - | 11µM | 0 | - | 0
OC(c1ccc(F)cc1)c1nc(-c2cccc(F)c2)cs1 (stereo not given) | 0 | 11µM | 0 | - | 0
O=C(Nc1cccc(-c2nc3ccccc3s2)c1)C1=COCCO1 | 0 | 20µM | 0 | ? | -
COc1cccc(NC(=S)NC(=O)c2cncc(Br)c2)c1 | 0 | 12.6µM | ? | - | 0
Oc1ccc(Br)cc1-c1ccn[nH]1 | 0 | 13µM | 0 | 0 | -
CCCCC1=CC2=C(c3ccco3)C(=O)C(C)(OC(=O)c3ccc(OC)cc3)C(=O)C2=CN1CC1CC1 (stereo not given) | 0 | 0 | 0 | 0 | 20µM
SMILES | aSyn rescue | TDP-43 yeast inh | Abeta rescue | Mito fusion act | FUS suppressor
Cc1ccccc1N1CCN(C(=O)c2cc(C3CC3)nn2-c2ccccc2)CC1 | 0 | ? | 0 | ? | 0
O=S(=O)(NCc1csc(-c2cccs2)n1)c1cccc(C(F)(F)F)c1 | 0 | 18µM | 0 | 0 | 0
O=C(Nc1ccc(Cl)cc1)C1CCCN1S(=O)(=O)c1cccc2cccnc12 (stereo not given) | - | - | - | - | 0
COc1ccccc1NC(=O)OCC#CCOC(=O)Nc1ccccc1OC | 0 | 0 | 0 | 0 | 0
CCOC(=O)Cn1cc(C(=O)c2ccco2)c2ccccc21 | 0 | 18µM | 0 | 0 | 0
COc1ccccc1-c1noc(-c2ccc(NC(C)C)c([N+](=O)[O-])c2)n1 | - | 0 | 0 | - | 0
CCc1nn(CC(=O)N2CCN(c3ccc(OC)cc3)CC2)c(=O)c2cc3sccc3n12 | - | 0 | 0 | - | 0
O=C(CN1C(=O)CC(c2ccccc2)=Nc2ccccc21)Nc1ccc(Br)cc1 | - | 0 | 0 | - | 0
Oc1ccc(Br)cc1-c1cc(-c2ccco2)[nH]n1 | 0 | 13µM | 0 | 0 | 0
FC(F)(F)c1cc(-c2ccco2)nc(NCc2ccco2)n1 | 0 | ? | 0 | 0 | 0
CCC1CN(C(=O)Nc2ccc(C(=O)O)cc2)c2cc(Cl)ccc2O1 (stereo not given) | - | 13µM | 0 | - | 0
O=C(NCc1ccc(Cl)cc1)c1ccc(CSCc2cccc(Cl)c2)o1 | - | ? | 0 | - | 0
C(=C\c1c[nH]c2ccccc12)/c1nccc2ccccc12 | 0 | - | - | - | -
O=C(CCn1nnc(-c2cccs2)n1)NCc1ccco1 | - | - | - | - | 0
CSc1ccccc1C(=O)NC1CCCN(c2ccc(C(F)(F)F)cn2)C1 (stereo not given) | 0 | ? | 22µM | 0 | 0
CC(=O)C1(C(=O)NCc2ccccc2)CC(c2ccccc2C(F)(F)F)=NO1 (stereo not given) | - | - | - | - | 0
COc1ccc(OC)c(-c2cc(C(=O)Nc3ccc(F)cc3F)no2)c1 | 0 | 0 | 0 | 0 | 0
O=C(O)Cc1ccc2sc(-c3ccccc3)nc2c1 | 0 | 3.2µM | 0 | 0 | -
CCN(CC)c1ncnc2scc(C3COc4ccccc4O3)c12 (stereo not given) | 0 | 18µM | 0 | 0 | 0
COc1cc2c(cc1OC)C(COc1ccc(F)cc1)N(C(=O)c1cccc(F)c1)CC2 (stereo not given) | 0 | 35.5µM | 0 | - | 0
CC(=O)Nc1ccc(Nc2ncnc3sc4c(c23)CCCC4)cc1 | 0 | ? | 0 | - | 0
Cc1ccc(N2CCN(C(=O)c3cccc([N+](=O)[O-])c3)CC2)cc1Cl | 0 | 13µM | ? | 0 | 0
CCN(CC)S(=O)(=O)c1ccc(N2CCOCC2)c(NC(=O)c2ccccc2)c1 | 0 | 0 | 0 | 0 | 0
NC(=O)CSc1ncc2c(n1)-c1ccccc1N(Cc1ccc(Cl)cc1)S2(=O)=O | - | 0 | 0 | - | 0
CCOc1ccc(CNC(=O)c2ccc(Sc3ccc(C)cc3)c(NC(C)=O)c2)cc1OC | 0 | ? | 0 | 0 | ?
SMILES | aSyn rescue | TDP-43 yeast inh | Abeta rescue | Mito fusion act | FUS suppressor
CCc1ccc(-c2nnn(CCC#N)n2)cc1 | 0 | 0 | 0 | 0 | 0
Cc1cc(NS(=O)(=O)c2ccc(CC(C)C)cc2)no1 | 0 | 18µM | 0 | 0 | 0
COc1ccc(C)cc1N(C)C(=O)c1sc2nc3n(c(=O)c2c1C)CCCCC3 | - | 0 | 0 | - | 0
CCCc1c(C(=O)OCC)[nH]c2c1C(=O)CCC2 | 0 | ? | 0 | 0 | 0
CCOC(=O)c1nnc(-c2cccs2)nc1NC(C)C | 0 | 12.6µM | 0 | 0 | 0
Cc1c(C(=O)OCCOc2ccccc2)[nH]c2c1C(=O)CCC2 | 0 | 22µM | ? | 0 | 0
